Among the data in PubChem BioAssay AID2284378 (EPA ToxCast) are AC50 values, retold here.

SMILES strings stand for the structures. Inconclusive results are not listed. Calls of active or inactive are those of the source. Rule for the calls: active = hit-call score of the fitted dose curve at least 0.9, where 1 is the maximum; inconclusive = response in the unintended direction; inactive = score below 0.9.

In general, AC50 refers to the concentration giving half of the maximal activity seen.

The assay has as its system frog Retinoid X Receptor beta (RXRb), gene 394278. The assay can be described thus: ATG_frRXRb_EcoTox2: Attagene TRANS-FACTORIAL EcoTox-2 HepG2 Assay for frog Retinoid X Receptor beta (RXRb). The procedure:
ATG_EcoTox2 is a cell-based, multiplexed assay created by modifying the existing Attagene TRANS-FACTORIAL system to include a panel of nuclear receptors from some or all the following species: human (Homo sapiens), african clawed frog (Xenopus laevis), rainbow trout (Oncorhynchus mykiss), japanese medaka (Oryzias latipes), and zebrafish (Danio rerio). The ECOTOX2-FACTORIAL format uses HepG2, a human liver cell line, with measurements taken at 24 hours after chemical dosing in a 24-well plate. ATG_frRXRb_EcoTox2 is one of 29 assay components calculated in the ATG_EcoTox2 assay. It is designed to make measurements of mRNA induction, a form of inducible reporter, as detected with fluorescence intensity signals by Reverse transcription polymerase chain reaction (RT-PCR) and Capillary electrophoresis technology.The assay endpoint ATG_frRXRb_EcoTox2 was analyzed in the positive analysis fitting direction relative to DMSO as the negative control and baseline of activity. Using a type of inducible reporter, measures of mRNA for gain-of-signal activity can be used to understand the reporter gene at the transcription factor-level as they relate to the gene RXRb. Furthermore, this assay endpoint can be referred to as a primary readout, because this assay has produced multiple assay endpoints where this one serves a reporter gene function. […]
Human liver HepG2 cells are transiently transfected with multiple reporter transcription units (MRTUs) in 6-well plates using FuGene 6 reagent (Roche; 3 ml FuGene/1 mg DNA). […] A major difference between the CIS and TRANS system is that in CIS activities of endogenous TFs are measured, whereas the TRANS assay evaluates changes in activities of exogenous, chimeric NR-Gal4 proteins. […] The fragments were purified using Qiaquick PCR columns (Qiagen), analyzed on an ABI 3130xL genetic analyzer (Applied Biosystems) with peak positions identified by using a set of X-rhodamine (ROX)-labeled MapMarker1000 molecular weight standards (BioVentures). […]
As for `O=C(O)C(F)(F)C(F)(F)C(F)(F)C(F)(F)C(F)(F)C(F)(F)C(F)(F)F`, the AC50 is 30 µM (active).

Take `[Cl][Sn]([c]1ccccc1)([c]1ccccc1)[c]1ccccc1`: the AC50 is 0.0888 µM (active).

In the case of `CCCCOCN(C(=O)CCl)c1c(CC)cccc1CC`, the AC50 is 38.5 µM (active).
